High-throughput results (PubChem)
L3MBTL1 block: L3MBTL1 (human) inhibition. AlphaScreen L3MBTL1–H3K9me1 peptide binding. Potency, µM (series often up to 57.1 µM), usual class: inhibitors. 230,000 compounds, 0.66% hits. AID 485360; note: nearly all actives have a fitted effect of over 60% in size
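Read-out is AlphaScreen signal from streptavidin donor and nickel chelate acceptor beads (10 ug/mL final each) bridging L3MBTL1 (50 nM) and biotinylated K9-monomethylated H3(1-15) peptide (75 nM), after 30 min compound exposure at room temperature.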
BAZ2B block: BAZ2B (human) inhibition; Q9UIF8; 360,000 compounds, 4.4% hits; AID 504333; Potency, µM (top dose mostly 114 µM), most hits filed as inhibitors; AlphaScreen BAZ2B-H3K14Ac peptide displacement; note: nearly all actives have a fitted effect of over 60% in size
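Complex of BAZ2B and biotin-H3K14Ac (50 nM apiece) forms over 30 min at RT, then faces library compounds up to 110 uM for another 30 min; AlphaScreen beads added, 20 min dark incubation, luminescence read.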
GLS inh: inhibitors of human glutaminase (GLS); O94925; GLS enzymatic activity, qHTS titration; Potency, µM (series often up to 45.5 µM), usual class: inhibitors; 410,000 compounds, 0.21% hits; AID 624170
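hKGA; 45 mM KH2PO4 pH 8.2 + 0.02% Tween-20; cpd via pin tool; 1 mM Gln soln; GluOx/HRP/Amplex Red; RT 30 min; fluor. t0 & final.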
HP1b binding inh: blocks HP1-beta chromodomain binding to methylated histone tails. P83916. AID 540317. 390,000 compounds, 0.56% hits. Potency, µM (titrated, usually from 114 µM), actives largely listed as inhibitors. AlphaScreen HP1-beta / biotin-H3K9me3 peptide binding; note: nearly all actives have a fitted effect of over 70% in size
Target sequence (P83916 whole entry, looked up): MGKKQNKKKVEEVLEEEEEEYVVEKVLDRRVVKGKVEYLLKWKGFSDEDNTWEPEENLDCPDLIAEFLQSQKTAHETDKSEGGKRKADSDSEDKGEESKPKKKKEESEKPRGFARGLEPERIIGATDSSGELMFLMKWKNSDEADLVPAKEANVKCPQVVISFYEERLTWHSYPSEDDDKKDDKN
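HP1-beta protein (50 nM final) preincubated 30 min at room temperature with biotinylated H3(1-18)K9me3 peptide (50 nM) in PBS pH 7.4, 0.01% Tween-20, then compound added for 30 min. AlphaScreen streptavidin donor/nickel chelate acceptor beads (10 ug/mL final), 30 min dark, luminescence read.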
JMJD2A Tudor inh: JMJD2A Tudor domain (human) inhibition; O75164; AlphaScreen JMJD2A-Tudor / H3K4me3 peptide binding; Potency, µM (top dose mostly 114 µM), actives largely listed as inhibitors; 390,000 compounds, 4.4% hits; note: nearly all actives have a fitted effect of over 50% in size
G9a block: blocks human histone lysine methyltransferase G9a | Q96KQ7 | G9a H3K9 monomethylation, AlphaScreen, 2 h | Potency, µM (highest dose often 102 µM), hits mostly inhibitors | 350,000 compounds, 8.8% hits; note: nearly all actives have a fitted effect of over 75% in size
Target sequence (Q96KQ7 913-1193 limits assumed): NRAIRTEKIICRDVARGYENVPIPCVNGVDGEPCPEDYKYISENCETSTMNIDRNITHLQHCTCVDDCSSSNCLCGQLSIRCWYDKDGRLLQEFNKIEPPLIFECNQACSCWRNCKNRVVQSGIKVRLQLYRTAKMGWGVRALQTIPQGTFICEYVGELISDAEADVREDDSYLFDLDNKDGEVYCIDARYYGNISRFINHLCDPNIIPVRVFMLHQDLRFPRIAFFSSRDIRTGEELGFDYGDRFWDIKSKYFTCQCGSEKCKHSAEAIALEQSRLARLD
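G9a (20 nM) was preincubated 15 min with compound, then reacted 2 h at room temperature with 500 nM biotin-H3K9 peptide and 20 µM SAM. Monomethyl-H3K9 detected by AlphaScreen using anti-H3K9me1 antibody.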
Numbers stand for hits; ! = not active in a repeat; [ ] = remark or other dose. Sampled rows, rich in hits. Any-hit rate of the full collection: about 10%. Calls come from the whole dose curve; as a rule, active = well fitted curve in the direction sought with a large enough effect; inconclusive = small, poorly fitted or top-dose-only effect, or another doubt; inactive = no such curve, though single readings can be large; an effect the other way counts as inactive or inconclusive.

Screening Cc1ccccc1N1CC(C(=O)Nc2ccc(S(=O)(=O)N3CCCCC3)cc2)CC1=O (stereo not given) returned BAZ2B block inactive, GLS inh inactive, HP1b binding inh inactive, JMJD2A Tudor inh inactive and G9a block 71µM.
For COc1ccc(-c2nc(SCC(=O)Nc3ccc4c(c3)OCCO4)c(-c3ccc(C)cc3)[nH]2)cc1OC the results were BAZ2B block inactive, GLS inh inactive, HP1b binding inh inactive, JMJD2A Tudor inh inconclusive and G9a block inactive.
For Cc1ccc(C)c(/C(O)=C2\C(=O)C(=O)N(Cc3cccnc3)C2c2cccnc2)c1 (stereo not given) the results were L3MBTL1 block inactive, BAZ2B block 79µM, GLS inh inactive, HP1b binding inh inactive, JMJD2A Tudor inh inactive and G9a block inconclusive.
COc1ccc(-n2c(C)cc(C(=O)CSc3ccc(NC(C)=O)cc3)c2C)cc1 was read as L3MBTL1 block inconclusive, BAZ2B block 45µM, GLS inh inactive, HP1b binding inh inconclusive, JMJD2A Tudor inh inconclusive and G9a block inconclusive.
`Oc1c(C(c2ccc(Cl)cc2Cl)N2CCN(Cc3ccccc3)CC2)sc2nc(-c3ccco3)nn12` (stereo not given) gave BAZ2B block inconclusive, GLS inh inactive, HP1b binding inh inconclusive, JMJD2A Tudor inh inconclusive and G9a block 13µM.
`COc1ccc(CCN(C)C/C=C/c2ccccc2[N+](=O)[O-])cc1OC` gave L3MBTL1 block inactive, BAZ2B block inconclusive, GLS inh inactive, HP1b binding inh inactive and JMJD2A Tudor inh 22µM.
CC(C)CC(=O)N(Cc1ccccc1)S(=O)(=O)c1ccc2c(c1)oc(=O)n2C was read as BAZ2B block inactive, GLS inh inactive, HP1b binding inh inactive, JMJD2A Tudor inh inactive and G9a block inactive.
`CCCCn1c2ccc(F)cc2c2nnc(NN)nc21` gave L3MBTL1 block inactive, BAZ2B block inactive, GLS inh inactive, HP1b binding inh inactive, JMJD2A Tudor inh inactive and G9a block 50.1µM.
`Cc1ccc(-n2c3c(c(=O)[nH]c2=O)C(NS(=O)(=O)c2ccc(Cl)cc2)(C(F)(F)F)C(=O)N3)cc1` (stereo not given) gave L3MBTL1 block inactive, BAZ2B block inactive, GLS inh inactive, HP1b binding inh inactive, JMJD2A Tudor inh inactive and G9a block 50µM!.
CCOC(=O)CC(=O)CSc1ccc2nnc(-c3cccc(F)c3)n2n1 was read as L3MBTL1 block inactive, BAZ2B block inactive, GLS inh inactive, HP1b binding inh inactive, JMJD2A Tudor inh inactive and G9a block inactive.
`Cc1ccc2c(c1)NC(=O)C(CC(=O)NCc1cccnc1)O2` (stereo not given) gave BAZ2B block inactive, GLS inh inactive, HP1b binding inh inactive, JMJD2A Tudor inh inactive and G9a block 32µM.
For O=[N+]([O-])c1ccc(CN2CCCCCC2)cc1 the results were L3MBTL1 block inactive, BAZ2B block inactive, GLS inh inactive, HP1b binding inh inactive, JMJD2A Tudor inh inactive and G9a block inconclusive.
CCCN1C(C(=O)c2ccccc2)=C(OC(=O)C(C)(C)C)c2ccccc2S1(=O)=O was read as BAZ2B block inactive, GLS inh inactive, HP1b binding inh inactive, JMJD2A Tudor inh inactive and G9a block inactive.
Screening CC(=O)NC1C(=O)N(CCc2ccccc2)c2ccccc21 (stereo not given) returned L3MBTL1 block inactive, BAZ2B block inactive, GLS inh inactive, HP1b binding inh inactive, JMJD2A Tudor inh inactive and G9a block inconclusive.
`O=C(CSc1nnc(-c2ccncc2)n1Cc1ccccc1)Nc1nccs1` gave L3MBTL1 block inactive, BAZ2B block inactive, GLS inh inactive, HP1b binding inh inactive, JMJD2A Tudor inh 89µM and G9a block inactive[12.7 µM].
Cc1cc(C)c(/C=C/c2onc(C)c2S(=O)(=O)N2CCC(C(=O)N(C)Cc3ccccc3)CC2)c(C)c1 was read as BAZ2B block inactive, GLS inh inactive, HP1b binding inh inactive, JMJD2A Tudor inh inactive and G9a block inactive.
`C#CCOCCOCCOCCNc1nc(N2CCN(C(=O)[C@H](CCCN=C(N)N)n3cc(C(N)[C@H](C)CC)nn3)CC2)nc(N2CCN(C(=O)[C@H](CCCN=C(N)N)n3cc(C(N)[C@@H](C)CC)nn3)CC2)n1` (stereo not given in full) gave L3MBTL1 block inactive, GLS inh inactive, HP1b binding inh inactive and JMJD2A Tudor inh 79.4µM.
`O=C(NC1CCCCC1)N1CCN(Cc2nc3ccccc3c(=O)[nH]2)CC1` gave GLS inh inactive, HP1b binding inh inactive and JMJD2A Tudor inh 10µM.
O=c1c(-c2ccc(F)cc2)nc2cnc(N3CCNCC3)nc2n1C1CC1 was read as G9a block inactive[0.501 µM].
For CCCC(=O)NC(=S)Nc1cccc(-c2nc3ncccc3o2)c1 the results were L3MBTL1 block inactive, BAZ2B block inactive, GLS inh inactive, HP1b binding inh inactive, JMJD2A Tudor inh inactive and G9a block 22µM.
For O=C(NC1CCCCC1)N(Cc1nc2ccccc2c(=O)[nH]1)C1CCCC1 the results were L3MBTL1 block inactive, BAZ2B block inactive, GLS inh inactive, HP1b binding inh inactive, JMJD2A Tudor inh inactive and G9a block inactive.
Screening CCc1ccccc1NC(=O)C1CCN(S(=O)(=O)c2ccccc2)CC1 returned BAZ2B block inactive, GLS inh inactive, HP1b binding inh inactive, JMJD2A Tudor inh inactive and G9a block inactive.
For CC(=O)N1CCC(=NNc2ccc(S(N)(=O)=O)cc2[N+](=O)[O-])CC1 the results were L3MBTL1 block inactive, BAZ2B block inactive, GLS inh inactive, HP1b binding inh inactive, JMJD2A Tudor inh inactive and G9a block inactive.
Screening O=C(COc1ccc2ccccc2c1)NNC(=O)c1cnccn1 returned L3MBTL1 block inactive, BAZ2B block inactive, GLS inh inactive, HP1b binding inh inactive, JMJD2A Tudor inh inactive and G9a block 0.63µM.
`CCOc1ccc(C(=O)CCC(=O)N(CC)CC(=O)NCc2cccs2)cc1` gave L3MBTL1 block inactive, BAZ2B block inactive, GLS inh inactive, HP1b binding inh inactive, JMJD2A Tudor inh inactive and G9a block inactive[12.7 µM].
`CN1CCN(CC(C)(C)NS(=O)(=O)c2ccccc2)CC1` gave L3MBTL1 block inactive, GLS inh inactive, HP1b binding inh inactive and JMJD2A Tudor inh inactive.
`Nc1nc(-c2ccco2)c(-c2ccco2)s1` gave L3MBTL1 block inconclusive, BAZ2B block 45µM, GLS inh inactive, HP1b binding inh inconclusive, JMJD2A Tudor inh inconclusive and G9a block inconclusive.
Screening Cc1ccc(S(=O)(=O)c2c(CO)c(-c3ccccc3)nn2C)cc1 returned BAZ2B block inactive, GLS inh inactive, HP1b binding inh inactive, JMJD2A Tudor inh inactive and G9a block inactive.
CC1(C)SC(=S)N(/N=C/c2ccccc2O)C1N(O)C(=O)Nc1ccccc1 (stereo not given) was read as L3MBTL1 block inactive, BAZ2B block inconclusive, GLS inh 1µM, HP1b binding inh inactive, JMJD2A Tudor inh inconclusive and G9a block inactive.
